Composite z-score data for ten compounds are collected here from PubChem BioAssay.

This assay has as its system Plasmodium falciparum Sir2 (PF13_0152, Sir2A). Briefly: pfSir2 binders on small-molecule microarrays, primary screen, biochemical, small-molecule microarray, 635 nm fluorescence (AID 1098).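 Further: score merges spot fluorescence intensity with its signal-to-noise ratio.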 As to conditions: small-molecule microarray binding, fluorescence 635 nm; higher = more signal.
The compound `COc1cc2c(cc1O)C(C)N(Cc1ccc([N+](=O)[O-])o1)CC2` (stereo not given) came in with a composite z-score of 1.38. As for `COCCOC(=O)N1C(=O)[C@@]2(c3cc(C#Cc4ccc(OC)cc4)ccc31)[C@H](c1ccc(O)cc1)N1[C@H](c3ccccc3)[C@H](c3ccccc3)OC(=O)[C@H]1[C@@H]2C(=O)N1CCCCCCC1`, the composite z-score stood at 0.447.

`COc1ccc([Si](C)(C)[C@@H]2[C@@H](CC(=O)N(CCO)Cc3ccccc3)O[C@]3(C(=O)N(Cc4cccc(N5C(=O)c6cccc7cccc5c67)c4)c4ccccc43)[C@H]2C)cc1` registered a composite z-score of 1.5. Consider `Cc1ccc(S[C@]2(C(=O)O)CC(=O)N(Cc3ccccc3Cl)[C@@H]2c2ccc(CO)cc2I)cc1`, for which the composite z-score turned out to be 0.534.

The compound `COC(=O)C1=CC(CCCO)=CC(C2CC2)N(C)C=C1C(=O)OC` (stereo not given) registered a composite z-score of 0.948. In turn, `COCCOC(=O)N1C(=O)[C@@]2(c3cc(C#CCC(C(=O)OC)C(=O)OC)ccc31)[C@H](C(=O)N1CCc3cc(OC)c(OC)cc3C1)[C@H]1C(=O)O[C@H](c3ccccc3)[C@H](c3ccccc3)N1[C@@H]2c1ccc(OCCO)cc1` displayed a composite z-score of 1.37. Compound `COc1ccc([Si](C)(C)[C@H]2[C@H](CCO)O[C@@]3(C(=O)N(Cc4cccc(N5C(=O)COc6ccccc65)c4)c4ccccc43)[C@@H]2C)cc1` displayed a composite z-score of 0.957. `CN(C)CCCNC(=O)[C@@]1(C)c2ccccc2C(=O)N(Cc2ccccc2)[C@H]1c1ccc(CO)cc1`: the composite z-score is 1.71. Compound `COC(=O)c1c2oc(c1C(=O)OC)C(=O)N(Cc1ccccc1)Cc1cn(nn1)C[C@H](Cc1ccccc1)NC(=O)N[C@H](CO)CC2` displayed a composite z-score of 0.909. Then `[N-]=[N+]=NCc1ccccc1[C@H]1OC(c2ccc(OCCCO)cc2)=N[C@@]1(CCS(=O)(=O)c1ccccc1)C(=O)N1CCCCC1`, with 1.15.
